This note sets out measurements from PubChem BioAssay (NCI).

The panel holds about 83,000 compounds, 20% with a hit somewhere; the sample as a whole holds those more often.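 Negative percent growth values reflect cell death: -40 means 40% of the cells present at the start died, and -100 means all died.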 Calls of active or inactive are those of the source. How the source made its calls: active means growth percent below 10; inactive means the rest.

In the first test the test system is SN12C renal. The test can be described thus: NCI-60 one-dose screen, 48 h (100 = growth as untreated, 0 = no growth, -100 = all killed). Conditions: 10 µM.
For the compound `COc1ccc(C2c3sc4ccc(C)cc4c3Oc3nc(N)nc(N)c32)cc1` (stereo not drawn), the growth is 91.4% (inactive).

With `Cc1cc(N=C2NC(=O)S/C2=C\c2ccc(F)cc2)n[nH]1`, the growth is 22.8% (inactive).

In the case of `Cn1cc(-c2nnc(N)nc2-c2c[nH]c3ccccc23)c2cc(Br)cnc21`, the growth was 56.1% (inactive).

`O=C(CC(=O)Nc1ccc(Oc2ncnc3scc(Nc4n[nH]c(=S)s4)c23)cc1)Nc1ccc(Cl)cc1`: the growth was 88.1% (inactive).

As for `O=C1NC2C=CC=CC2/C1=C1/SC(=S)N(C2CC(=O)N(c3ccc(Br)cc3)C2=O)C1=O` (stereo not drawn), the growth is 96% (inactive).

Regarding `CC1(C)CC(=O)C2=C(C1)N(Cc1ccc(C(=O)O)cc1)C1=C(C(=O)CC(C)(C)C1)C2c1ccc(Cl)cc1`, the growth was 103% (inactive).

`Cc1ccc2c(c1)C(=O)/C(=C/c1ccc([N+](=O)[O-])cc1)S2`: the growth was 93.4% (inactive).

With `O=C(Nc1ccc(OCc2ccc(Cl)cc2)cc1)Nc1ccc(Cl)c(C(F)(F)F)c1`, the growth is 18.2% (inactive).

As to `Cn1cc(-c2nc(N)nnc2-c2c[nH]c3ccccc23)c2cc(Br)cnc21`, the growth is 17.7% (inactive).

For `O=C(CSc1nc2ccccc2c(=O)n1-c1ccc(Cl)cc1)Nc1ccc(-c2nc3ccccc3[nH]2)cc1`, the growth is -37.2% (active).

`Cc1ccc2c(c1)C(=O)/C(=C/c1c[nH]c3ccccc13)S2`: the growth is 51.2% (inactive).

As for `COc1cccc(O)c1/C=C1\SCc2cc3c(OC)cccc3[o+]c21`, the growth is 101% (inactive).

Take `COc1cc(C2CC(c3ccc(Oc4ccc(Cl)cc4)cc3)=NN2c2nc(-c3ccc(Cl)cc3)c(C#N)c(N3CCOCC3)n2)cc(OC)c1OC` (stereo not drawn): the growth is 91.4% (inactive).

For the compound `O=C(Nc1ccc(OCC(=O)c2ccc(Cl)cc2)cc1)Nc1ccc(Cl)c(C(F)(F)F)c1`, the growth is 58% (inactive).

With `Cc1ccc2sc3c(c2c1)Oc1nc[nH]c(=O)c1C3c1cccc(F)c1` (stereo not drawn), the growth was 89.5% (inactive).

With `Cc1cc(N=C2NC(=O)/C(=C/c3cc(C(C)(C)C)c(O)c(C(C)(C)C)c3)S2)n[nH]1`, the growth was 16.6% (inactive).

On to `COc1ccc(C2c3sc4ccc(C)cc4c3Oc3nc[nH]c(=O)c32)cc1` (stereo not drawn), for which the growth is 91.7% (inactive).

As to `COc1cccc(C(=O)CSc2nc(-c3ccc(OCc4ccccc4)c(OC)c3)c(C#N)c(=O)[nH]2)c1`, the growth is 85.6% (inactive).

For `Cc1ccc(COc2ccc(NC(=O)Nc3ccc(Cl)c(C(F)(F)F)c3)cc2)cc1`, the growth is 81.1% (inactive).

Consider `CC(C)(C)c1cc(/C=C2\S/C(=N/c3ncn[nH]3)NC2=O)cc(C(C)(C)C)c1O`, for which the growth was 12.7% (inactive).

On to `Cn1cc(/C=C(/SS/C(=C/c2cn(C)c3cccc(C(=O)O)c23)C(=O)O)C(=O)O)c2c(C(=O)O)cccc21`, for which the growth is 99% (inactive).

Turning to `COc1ccc(C(=O)COc2ccc(NC(=O)Nc3ccccc3)cc2)cc1`, the growth is 91.1% (inactive).

With `CCn1c(SCC(=O)Nc2ccc(-c3nc4ccccc4[nH]3)cc2)nc2ccccc2c1=O`, the growth was -77.7% (active).

On to `O=C(Nc1ccc(OCc2ccc(F)cc2)cc1)Nc1ccc(Cl)c(C(F)(F)F)c1`, for which the growth was 21.9% (inactive).

As for `O=C(CC(=O)Nc1ccc(Oc2ncnc3scc(Nc4n[nH]c(=S)s4)c23)cc1)Nc1ccc(Br)cc1`, the growth is 106% (inactive).

Regarding `COc1ccc(C(=O)COc2ccc(NC(=O)Nc3ccc(Cl)c(C(F)(F)F)c3)cc2)cc1`, the growth is 40.9% (inactive).

For the compound `O=C(Nc1ccc(Oc2ncnc3scc(Nc4n[nH]c(=S)s4)c23)cc1)C1(C(=O)Nc2cccc(C(F)(F)F)c2)CC1`, the growth was 108% (inactive).

For `O=C1NC(=S)S/C1=C\c1cn(-c2ccccc2)nc1-c1ccc([N+](=O)[O-])cc1`, the growth was 14.9% (inactive).

`O=C(CSc1nc2ccccc2c(=O)n1-c1ccc(Cl)cc1)Nc1ccc(-c2nc3ccc([N+](=O)[O-])cc3[nH]2)cc1`: the growth is 42.9% (inactive).

For a further test, the system named is UO-31 renal. Described as above. As to conditions: 10 µM.
Take `COc1ccc(C2c3sc4ccc(C)cc4c3Oc3nc(N)nc(N)c32)cc1` (stereo not drawn): the growth is 60.5% (inactive).

Regarding `Cc1cc(N=C2NC(=O)S/C2=C\c2ccc(F)cc2)n[nH]1`, the growth was 12.1% (inactive).

Regarding `Cn1cc(-c2nnc(N)nc2-c2c[nH]c3ccccc23)c2cc(Br)cnc21`, the growth was 24.7% (inactive).

Regarding `O=C(CC(=O)Nc1ccc(Oc2ncnc3scc(Nc4n[nH]c(=S)s4)c23)cc1)Nc1ccc(Cl)cc1`, the growth is 47% (inactive).

In the case of `O=C1NC2C=CC=CC2/C1=C1/SC(=S)N(C2CC(=O)N(c3ccc(Br)cc3)C2=O)C1=O` (stereo not drawn), the growth was 68.3% (inactive).

`CC1(C)CC(=O)C2=C(C1)N(Cc1ccc(C(=O)O)cc1)C1=C(C(=O)CC(C)(C)C1)C2c1ccc(Cl)cc1`: the growth was 81.6% (inactive).

As to `Cc1ccc2c(c1)C(=O)/C(=C/c1ccc([N+](=O)[O-])cc1)S2`, the growth is 58.2% (inactive).

For `O=C(Nc1ccc(OCc2ccc(Cl)cc2)cc1)Nc1ccc(Cl)c(C(F)(F)F)c1`, the growth was 6.65% (active).

With `Cn1cc(-c2nc(N)nnc2-c2c[nH]c3ccccc23)c2cc(Br)cnc21`, the growth was 11.8% (inactive).

Take `O=C(CSc1nc2ccccc2c(=O)n1-c1ccc(Cl)cc1)Nc1ccc(-c2nc3ccccc3[nH]2)cc1`: the growth was -39.1% (active).

As to `Cc1ccc2c(c1)C(=O)/C(=C/c1c[nH]c3ccccc13)S2`, the growth is 40.4% (inactive).

Take `COc1cccc(O)c1/C=C1\SCc2cc3c(OC)cccc3[o+]c21`: the growth is 65.5% (inactive).

Turning to `COc1cc(C2CC(c3ccc(Oc4ccc(Cl)cc4)cc3)=NN2c2nc(-c3ccc(Cl)cc3)c(C#N)c(N3CCOCC3)n2)cc(OC)c1OC` (stereo not drawn), the growth was 79.2% (inactive).

With `O=C(Nc1ccc(OCC(=O)c2ccc(Cl)cc2)cc1)Nc1ccc(Cl)c(C(F)(F)F)c1`, the growth is 13.9% (inactive).

Consider `Cc1ccc2sc3c(c2c1)Oc1nc[nH]c(=O)c1C3c1cccc(F)c1` (stereo not drawn), for which the growth was 66.3% (inactive).

As to `Cc1cc(N=C2NC(=O)/C(=C/c3cc(C(C)(C)C)c(O)c(C(C)(C)C)c3)S2)n[nH]1`, the growth was 16.7% (inactive).

Regarding `COc1ccc(C2c3sc4ccc(C)cc4c3Oc3nc[nH]c(=O)c32)cc1` (stereo not drawn), the growth was 64.5% (inactive).

For the compound `COc1cccc(C(=O)CSc2nc(-c3ccc(OCc4ccccc4)c(OC)c3)c(C#N)c(=O)[nH]2)c1`, the growth was 82.8% (inactive).

As to `Cc1ccc(COc2ccc(NC(=O)Nc3ccc(Cl)c(C(F)(F)F)c3)cc2)cc1`, the growth was 63.5% (inactive).

As for `CC(C)(C)c1cc(/C=C2\S/C(=N/c3ncn[nH]3)NC2=O)cc(C(C)(C)C)c1O`, the growth is 15.1% (inactive).

For `Cn1cc(/C=C(/SS/C(=C/c2cn(C)c3cccc(C(=O)O)c23)C(=O)O)C(=O)O)c2c(C(=O)O)cccc21`, the growth is 88.1% (inactive).

On to `COc1ccc(C(=O)COc2ccc(NC(=O)Nc3ccccc3)cc2)cc1`, for which the growth is 80% (inactive).

Regarding `CCn1c(SCC(=O)Nc2ccc(-c3nc4ccccc4[nH]3)cc2)nc2ccccc2c1=O`, the growth was -95.4% (active).

For `O=C(Nc1ccc(OCc2ccc(F)cc2)cc1)Nc1ccc(Cl)c(C(F)(F)F)c1`, the growth was 7.5% (active).

`O=C(CC(=O)Nc1ccc(Oc2ncnc3scc(Nc4n[nH]c(=S)s4)c23)cc1)Nc1ccc(Br)cc1`: the growth was 85.1% (inactive).

Turning to `COc1ccc(C(=O)COc2ccc(NC(=O)Nc3ccc(Cl)c(C(F)(F)F)c3)cc2)cc1`, the growth was 33.3% (inactive).

For `O=C(Nc1ccc(Oc2ncnc3scc(Nc4n[nH]c(=S)s4)c23)cc1)C1(C(=O)Nc2cccc(C(F)(F)F)c2)CC1`, the growth is 69.4% (inactive).

Turning to `O=C1NC(=S)S/C1=C\c1cn(-c2ccccc2)nc1-c1ccc([N+](=O)[O-])cc1`, the growth is 14% (inactive).

Take `O=C(CSc1nc2ccccc2c(=O)n1-c1ccc(Cl)cc1)Nc1ccc(-c2nc3ccc([N+](=O)[O-])cc3[nH]2)cc1`: the growth is 74.3% (inactive).
